# This is part of a sample that, as a whole, favours compounds with a hit. Of some 83,000 tested, about 20% had one in any assay.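 Assay: single dose, 48 h. Readout: percent growth (0 = no net growth; negative = cell death). Active: <10.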 The source made the active and inactive calls.
# System: MCF7 breast
# Test: NCI-60 one-dose screen, 48 h (100 = growth as untreated, 0 = no growth, -100 = all killed)
# Details: 10 µM unless noted
row,SMILES,growth
1,COc1cccc2cc(-c3cc4ccccc4[nH]3)/c(=N\NC(=O)c3ccc(Cl)cc3)oc12,8.32% (active)
2,CC(C)(C)c1ccc(CC(=O)Nc2sc3c(c2C(N)=O)CCC(=O)C3)cc1,5.89% (active)
3,c1cn2c(ccc3nc(-c4cn[nH]c4)c4c(c32)CCCC4)n1,60.9% (inactive)
4,COc1cc(-c2nn(C(C)(C)C)cc2-c2ccnc(NCCCNS(=O)(=O)c3ccc(F)cc3)n2)ccc1Cl,74.3% (inactive)
5,Clc1nc2ccccc2nc1-c1nnc(C2CCCCC2)o1,37.4% (inactive)
6,CCCn1cnc2c(c1=N)C(c1ccc(F)cc1)c1sc3c(CC)cccc3c1O2 (stereo not given),18.1% (inactive)
7,COc1ccc(-n2c(/C=C3\C(=O)Nc4ccccc43)ccc2CO)cc1,93.3% (inactive)
8,N#Cc1ccccc1Cn1c2nc(=N)c3ccccc3c-2nc2ccccc21,34.7% (inactive)
9,COc1cc2nc(Cl)nc(Nc3cccc(C4=Nc5c(N)nc(N)nc5NC(c5ccc(F)cc5)C4)c3)c2cc1OC (stereo not given),-5.06% (active)
10,CCn1c2ccccc2c2cc(-n3nncc3-c3ccccc3)ccc21,13.4% (inactive)
11,CCCn1cnc2c(c1=N)C(c1ccc(Cl)cc1)c1sc3c(CC)cccc3c1O2 (stereo not given),17% (inactive)
12,Cc1ccc(C2=Nn3c(nnc3-c3ccccc3)SC2)cc1,16.4% (inactive)
13,Cc1ccc2sc3c(c2c1)OC(N)=C(C#N)C3c1ccc(Cl)cc1 (stereo not given),13.8% (inactive)
14,Cc1ccc(NC(=O)N[C@@H](Cc2cc(F)cc(F)c2)C(=O)NC2C(=O)N3C[C@H](O)C[C@H]3C(=O)N3CCCC[C@H]3C(=O)N[C@@H](CO)C(=O)N3C[C@H](C)C[C@H]3C(=O)O[C@H]2C)c(F)c1 (stereo not given in full),18.1% (inactive)

# System: HCT-116 colon
# Test: as above
# Details: 10 µM unless noted
row,SMILES,growth
1,COc1cc(OC)c(S(N)(=O)=O)cc1C(C)=O,114% (inactive)
2,O=S(=O)(Nc1ccc2c(c1)OCO2)c1ccc(-c2cnc(C3CC3)o2)cc1,19.9% (inactive)
3,COc1cccc2c1CN(C(=O)c1ccc(O)c(C(=O)N3Cc4ccc(OCCC[P+](c5ccccc5)(c5ccccc5)c5ccccc5)cc4C3)c1)C2,80.8% (inactive)
4,O=S(=O)(Nc1ccc(I)cc1Cl)c1ccc(-c2cnc(C3CC3)o2)cc1,22.1% (inactive)
5,C=C(C=O)[C@@H]1CC[C@]2(CO)CC[C@]3(C)[C@H](CC[C@@H]4[C@@]5(C)CCCNC(C)(C)[C@@H]5CC[C@]43C)[C@@H]12,-63.8% (active)
6,C=CCn1c(SCC(=O)Nc2ccc(C(=O)/C=C/c3cccc([N+](=O)[O-])c3)cc2)nnc1-c1c[nH]c2ccccc12,-32.6% (active)
7,CNC(=O)c1c(NC(=O)c2cccc(C(F)(F)F)c2F)sc2c1CCC(=O)C2,5.58% (active)
8,COc1ccc(C2c3sc4c(C)cccc4c3Oc3nc(CC(=O)Nc4ccccc4)[nH]c(=O)c32)cc1 (stereo not given),73.6% (inactive)
9,COCCNc1ccc2ncc(C#Cc3cncc(C(=O)Nc4ccc(CN5CCN(C)CC5)c(C(F)(F)F)c4)c3)n2n1,-66.9% (active)
10,CCN1CCN(C(=O)[C@]23CCC(C)(C)C[C@H]2C2=CC[C@@H]4[C@@]5(C)Cc6c([nH]c7ccccc67)C(C)(C)[C@@H]5CC[C@@]4(C)[C@]2(C)CC3)CC1,77.7% (inactive)
11,CCn1c(SCC(=O)Nc2cccc(C(=O)/C=C/c3ccc(C)cc3)c2)nc2ccccc2c1=O,10.8% (inactive)
12,CN1c2ccccc2Sc2cc(C=C(C#N)C#N)ccc21,105% (inactive)
13,CN1CCN(Cc2ccc(NC(=O)c3cncc(C#Cc4cnn5cccnc45)c3)cc2C(F)(F)F)CC1,4.34% (active)
14,N#Cc1cccc(/C(N)=N/C(N)=N/c2nc3ccccc3s2)c1,24% (inactive)
15,NS(=O)(=O)c1ccc(Nc2nc(N/N=C/c3c[nH]c4ccccc34)nc(Nc3ccccc3)n2)cc1,15.9% (inactive)
16,N#C/C(=C\c1ccc(-c2ccc(Cl)cc2Cl)o1)c1ccc(F)cc1,88.1% (inactive)
17,O=C1/C(=C/C=C/c2ccco2)SC(=S)N1C1CCCCC1,99.8% (inactive)
18,O=C(Nc1cccc(Cl)c1)Nc1nc2ccc([N+](=O)[O-])cc2o1,5.21% (active)
19,COc1cccc(C(=O)Nc2cccc(C#Cc3cccc4[nH]nc(N)c34)c2)c1,33.1% (inactive)
20,COc1cc(OC)c(S(N)(=O)=O)cc1C(=O)/C=C/c1ccc(Cl)cc1,7.77% (active)
21,COc1cc2nc(Cl)nc(Nc3cccc(C4=Nc5c(N)nc(N)nc5NC(c5ccc(Br)cc5)C4)c3)c2cc1OC (stereo not given),-10.5% (active)
